About 83,000 compounds went through this panel and 20% of them were active in at least one assay; those are over-represented in the sample as a whole.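 Cell lines were cultured in 96-well plates, exposed to a single compound concentration, and assessed for percent growth 48 hours later.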 Activity calls are given as the source filed them. How the source made its calls: active means growth percent below 10; inactive means the rest.
Tests used:
Experiment in all cases: NCI-60 one-dose screen, 48 h (100 = growth as untreated, 0 = no growth, -100 = all killed)
Details in all cases: 10 µM unless noted
SK-MEL-2 melanoma = tested on: SK-MEL-2 melanoma
EKVX NSCLC = tested on: EKVX NSCLC
SN12C renal = tested on: SN12C renal
UO-31 renal = tested on: UO-31 renal
TK-10 renal = tested on: TK-10 renal
ACHN renal = tested on: ACHN renal
A498 renal = tested on: A498 renal
CCRF-CEM leukemia = tested on: CCRF-CEM leukemia
MOLT-4 leukemia = tested on: MOLT-4 leukemia
SR leukemia = tested on: SR leukemia
RPMI-8226 leukemia = tested on: RPMI-8226 leukemia
OVCAR-8 ovarian = tested on: OVCAR-8 ovarian
OVCAR-5 ovarian = tested on: OVCAR-5 ovarian
OVCAR-4 ovarian = tested on: OVCAR-4 ovarian
SK-OV-3 ovarian = tested on: SK-OV-3 ovarian
IGROV1 ovarian = tested on: IGROV1 ovarian
OVCAR-3 ovarian = tested on: OVCAR-3 ovarian
HS 578T breast = tested on: HS 578T breast
NCI/ADR-RES ovarian = tested on: NCI/ADR-RES ovarian
T-47D breast = tested on: T-47D breast

Measured: growth

[2H]c1nc(Nc2ncc3cc(C(=O)N(C)C)n(C4CCCC4)c3n2)c([2H])c([2H])c1N1C([2H])([2H])C([2H])([2H])NC([2H])([2H])C1([2H])[2H]
inactive: SK-MEL-2 melanoma 83.9% | EKVX NSCLC 64.4% | SN12C renal 67.9% | UO-31 renal 52.5% | TK-10 renal 37% | ACHN renal 47.1% | A498 renal 76.8% | CCRF-CEM leukemia 38.5% | SR leukemia 26.6% | RPMI-8226 leukemia 31% | OVCAR-8 ovarian 73.8% | OVCAR-5 ovarian 40.3% | OVCAR-4 ovarian 93.1% | SK-OV-3 ovarian 57.1% | IGROV1 ovarian 65.8% | OVCAR-3 ovarian 97% | HS 578T breast 67.1% | NCI/ADR-RES ovarian 106%
active: MOLT-4 leukemia 5.14%

CCC1S/C(=N\N=C(/C)c2ccc[nH]2)N(c2ccccc2)C1=O (stereo not drawn)
inactive: SK-MEL-2 melanoma 124% | EKVX NSCLC 116% | SN12C renal 116% | UO-31 renal 43% | TK-10 renal 83.5% | ACHN renal 102% | A498 renal 112% | SR leukemia 32.5% | RPMI-8226 leukemia 57.5% | OVCAR-8 ovarian 90.2% | OVCAR-5 ovarian 99.3% | OVCAR-4 ovarian 104% | SK-OV-3 ovarian 123% | OVCAR-3 ovarian 89.7% | HS 578T breast 124% | NCI/ADR-RES ovarian 85.2%
active: CCRF-CEM leukemia -86.5% | MOLT-4 leukemia -50% | IGROV1 ovarian -48.7%

Sc1cccc2cccnc12
active: SR leukemia 6.61%
inactive: SK-MEL-2 melanoma 21.5% | EKVX NSCLC 29.2% | SN12C renal 39.3% | UO-31 renal 25.6% | TK-10 renal 48.3% | ACHN renal 30.1% | A498 renal 65.9% | CCRF-CEM leukemia 14.4% | MOLT-4 leukemia 22.2% | RPMI-8226 leukemia 26.5% | OVCAR-8 ovarian 27.1% | OVCAR-5 ovarian 59.6% | OVCAR-4 ovarian 36.3% | SK-OV-3 ovarian 45.5% | IGROV1 ovarian 36.9% | OVCAR-3 ovarian 17.9% | HS 578T breast 71.9% | NCI/ADR-RES ovarian 24.8% | T-47D breast 40.5%

COc1ccc2c(c1)OC13Oc4cc(OC)ccc4C=C1CCCCC3=C2
inactive: SK-MEL-2 melanoma 80.2% | EKVX NSCLC 88.8% | SN12C renal 93.6% | UO-31 renal 84.7% | TK-10 renal 86.8% | ACHN renal 104% | A498 renal 98.2% | CCRF-CEM leukemia 80.9% | MOLT-4 leukemia 80.6% | SR leukemia 99% | RPMI-8226 leukemia 97.8% | OVCAR-8 ovarian 92.5% | OVCAR-5 ovarian 104% | OVCAR-4 ovarian 104% | SK-OV-3 ovarian 80.8% | IGROV1 ovarian 99.3% | OVCAR-3 ovarian 108% | HS 578T breast 99.4% | NCI/ADR-RES ovarian 96.9%

N#Cc1c(-c2ccc(F)cc2)nc(N=Nc2c(O)[nH]c3ccc(Cl)cc23)nc1N1CCOCC1
inactive: SK-MEL-2 melanoma 64% | EKVX NSCLC 72.5% | TK-10 renal 11.6% | ACHN renal 14.6% | A498 renal 51.2% | CCRF-CEM leukemia 58.7% | MOLT-4 leukemia 48.5% | SR leukemia 47% | RPMI-8226 leukemia 80.1% | OVCAR-8 ovarian 19.1% | OVCAR-5 ovarian 84.5% | SK-OV-3 ovarian 17.2% | IGROV1 ovarian 29.3% | OVCAR-3 ovarian 21.6% | HS 578T breast 15.5% | NCI/ADR-RES ovarian 16.4%
active: SN12C renal -9.86% | UO-31 renal 6.44% | OVCAR-4 ovarian -37.7%

C[C@]12CC[C@@H]3c4ccc(O)cc4CC[C@H]3[C@@H]1C[C@H](O)C2
inactive: SK-MEL-2 melanoma 82.4% | EKVX NSCLC 44% | SN12C renal 71.6% | UO-31 renal 71.4% | TK-10 renal 96.4% | ACHN renal 99.7% | A498 renal 44.6% | CCRF-CEM leukemia 52.7% | MOLT-4 leukemia 47.5% | SR leukemia 25.4% | RPMI-8226 leukemia 79.7% | OVCAR-8 ovarian 82.7% | OVCAR-5 ovarian 116% | OVCAR-4 ovarian 87% | SK-OV-3 ovarian 82.7% | IGROV1 ovarian 79.2% | OVCAR-3 ovarian 73.2% | HS 578T breast 57.6% | NCI/ADR-RES ovarian 70.9% | T-47D breast 96.9%

O=c1cc(/C=N\Nc2nc(-c3ccc(Cl)cc3Cl)cs2)c2cc(Cl)ccc2o1
inactive: SK-MEL-2 melanoma 92.9% | EKVX NSCLC 79.3% | SN12C renal 95% | UO-31 renal 70.4% | TK-10 renal 120% | ACHN renal 97.7% | A498 renal 101% | CCRF-CEM leukemia 97.3% | MOLT-4 leukemia 98.1% | SR leukemia 80.7% | RPMI-8226 leukemia 90.8% | OVCAR-8 ovarian 99.7% | OVCAR-5 ovarian 96.9% | OVCAR-4 ovarian 85.3% | SK-OV-3 ovarian 81.8% | IGROV1 ovarian 79.8% | OVCAR-3 ovarian 101% | HS 578T breast 101% | NCI/ADR-RES ovarian 98.1%

CC[C@H](Nc1ncnc2nc[nH]c12)c1nc2cccc(CC(=O)c3ccc(C(=O)NO)cc3)c2c(=O)n1-c1ccccc1
inactive: SK-MEL-2 melanoma 77.5% | EKVX NSCLC 90.6% | SN12C renal 84% | UO-31 renal 87.4% | TK-10 renal 88.1% | ACHN renal 102% | A498 renal 74% | CCRF-CEM leukemia 90.1% | MOLT-4 leukemia 66.8% | SR leukemia 67.6% | RPMI-8226 leukemia 45.1% | OVCAR-8 ovarian 81.3% | OVCAR-5 ovarian 97.9% | OVCAR-4 ovarian 78.3% | SK-OV-3 ovarian 98.8% | IGROV1 ovarian 89.1% | OVCAR-3 ovarian 76.9% | HS 578T breast 72% | NCI/ADR-RES ovarian 94%

O=C1Nc2ccc(Cl)cc2/C1=N/c1nc(-c2ccc(F)cc2)cs1
inactive: SK-MEL-2 melanoma 39.9% | EKVX NSCLC 44.5% | SN12C renal 54.8% | UO-31 renal 50.4% | TK-10 renal 59.2% | ACHN renal 48.5% | A498 renal 33.3% | CCRF-CEM leukemia 11.1% | OVCAR-8 ovarian 45.3% | OVCAR-5 ovarian 75% | OVCAR-4 ovarian 32.2% | SK-OV-3 ovarian 56.4% | IGROV1 ovarian 25.6% | OVCAR-3 ovarian 39.2% | HS 578T breast 38.5% | NCI/ADR-RES ovarian 79.8%
active: MOLT-4 leukemia 1.99% | SR leukemia 1.96% | RPMI-8226 leukemia 8.37%

COc1ccc(-c2cc(-c3nnc(SCC(=O)Nc4ccc(/C(C)=N\O)cc4)n3-c3ccccc3)c3cc(OC)ccc3n2)cc1
inactive: SK-MEL-2 melanoma 86.9% | EKVX NSCLC 82.7% | SN12C renal 86.8% | UO-31 renal 54.7% | TK-10 renal 87.8% | ACHN renal 72.6% | A498 renal 78.1% | CCRF-CEM leukemia 37.2% | MOLT-4 leukemia 29.9% | SR leukemia 49.1% | RPMI-8226 leukemia 66.7% | OVCAR-8 ovarian 75.8% | OVCAR-5 ovarian 102% | OVCAR-4 ovarian 92.1% | SK-OV-3 ovarian 79.9% | IGROV1 ovarian 39.6% | OVCAR-3 ovarian 77.4% | HS 578T breast 82.7% | NCI/ADR-RES ovarian 71.3% | T-47D breast 45.4%

COc1cc(C2=NN(C=O)C(c3cccc(Nc4ccnc5cc(C(F)(F)F)ccc45)c3)C2)cc(OC)c1OC (stereo not drawn)
inactive: SK-MEL-2 melanoma 70.7% | EKVX NSCLC 61.5% | SN12C renal 62.4% | UO-31 renal 37.6% | TK-10 renal 46.5% | ACHN renal 65.5% | A498 renal 65.4% | CCRF-CEM leukemia 37.5% | MOLT-4 leukemia 21.5% | SR leukemia 32.3% | RPMI-8226 leukemia 27% | OVCAR-8 ovarian 61.9% | OVCAR-5 ovarian 102% | OVCAR-4 ovarian 59.1% | SK-OV-3 ovarian 81.6% | IGROV1 ovarian 67.3% | OVCAR-3 ovarian 54.6% | HS 578T breast 87.5% | NCI/ADR-RES ovarian 55.3% | T-47D breast 43.6%

O=C(CCCC(=O)Nc1ccc(-n2nnc3cc(Cl)c(Cl)cc32)cc1)Nc1ccc(-n2nnc3cc(Cl)c(Cl)cc32)cc1
active: OVCAR-4 ovarian -5.56%
inactive: SK-MEL-2 melanoma 53.8% | EKVX NSCLC 64.4% | SN12C renal 40.5% | UO-31 renal 79.8% | TK-10 renal 84% | ACHN renal 66.2% | A498 renal 36.5% | CCRF-CEM leukemia 77.6% | MOLT-4 leukemia 91.1% | SR leukemia 51.2% | RPMI-8226 leukemia 81.1% | OVCAR-8 ovarian 25.5% | OVCAR-5 ovarian 87.6% | SK-OV-3 ovarian 31% | IGROV1 ovarian 59.8% | OVCAR-3 ovarian 56.1% | HS 578T breast 49.8% | NCI/ADR-RES ovarian 84.5%

COc1cc(-c2csc(NC(=O)Nc3cc(Cl)cc(Cl)c3)n2)cc(OC)c1OC
inactive: SK-MEL-2 melanoma 75.2% | CCRF-CEM leukemia 13.5% | MOLT-4 leukemia 16.3% | RPMI-8226 leukemia 13.7% | OVCAR-5 ovarian 39.1% | SK-OV-3 ovarian 14.9%
active: EKVX NSCLC 1.71% | SN12C renal -84% | UO-31 renal -66% | TK-10 renal -68.9% | ACHN renal -33% | A498 renal -25.9% | SR leukemia -4.59% | OVCAR-8 ovarian 9.3% | OVCAR-4 ovarian -81.4% | IGROV1 ovarian -59.4% | OVCAR-3 ovarian -85.9% | HS 578T breast -18.2% | NCI/ADR-RES ovarian 5.24%

COC(=O)/C=C1\SC(=Nc2ccc(C(F)(F)F)cc2)N(CCc2c[nH]c3ccccc23)C1=O
active: SK-MEL-2 melanoma -54.1% | EKVX NSCLC -6.54% | SN12C renal -65.1% | UO-31 renal -100% | TK-10 renal -33.7% | ACHN renal -100% | A498 renal -48.5% | CCRF-CEM leukemia 3.88% | MOLT-4 leukemia -11.4% | SR leukemia -13.7% | RPMI-8226 leukemia -22.5% | OVCAR-8 ovarian -9.92% | OVCAR-5 ovarian -41.4% | OVCAR-4 ovarian -33.2% | IGROV1 ovarian -66.1% | OVCAR-3 ovarian -91% | HS 578T breast -2.51% | NCI/ADR-RES ovarian -12.9%
inactive: SK-OV-3 ovarian 10.4%

COc1cc(-c2csc(NC(=O)Nc3ccc(C(F)(F)F)cc3)n2)cc(OC)c1OC
active: SK-MEL-2 melanoma -23.8% | EKVX NSCLC 5.7% | SN12C renal 3.08% | UO-31 renal -2.16% | TK-10 renal 4.58% | ACHN renal 3.21% | A498 renal -24.1% | CCRF-CEM leukemia 5.13% | MOLT-4 leukemia -9.27% | SR leukemia -3.44% | RPMI-8226 leukemia -11.5% | OVCAR-8 ovarian 3.06% | SK-OV-3 ovarian -3.3% | OVCAR-3 ovarian 1.73% | HS 578T breast 6.93% | NCI/ADR-RES ovarian -1.59%
inactive: OVCAR-5 ovarian 33% | OVCAR-4 ovarian 13.4% | IGROV1 ovarian 42.8%

CCOCCc1c(O)nc(SC)[nH]c1=O
active: SK-MEL-2 melanoma -28.8%
inactive: EKVX NSCLC 121% | SN12C renal 92.6% | UO-31 renal 83.9% | TK-10 renal 122% | ACHN renal 108% | A498 renal 85.7% | CCRF-CEM leukemia 113% | MOLT-4 leukemia 116% | SR leukemia 112% | RPMI-8226 leukemia 94.4% | OVCAR-8 ovarian 103% | OVCAR-5 ovarian 87.3% | OVCAR-4 ovarian 108% | SK-OV-3 ovarian 102% | IGROV1 ovarian 100% | OVCAR-3 ovarian 186% | HS 578T breast 92.9% | NCI/ADR-RES ovarian 96.5%

— PubChem BioAssay (NCI)
